Results as given in PubChem BioAssay (Tox21).
“And” between values parts separate entries of the source, which are not always exact repeats. Equal values may be shown once. Results filed as inconclusive are left out. Entries that show only a call come without a potency. The source holds several records for some structures; these can differ, active in one and inactive in another. The source made the active and inactive calls. Calls follow the shape of the full dose curve.

Assay: Nuclear factor erythroid 2-related factor 2/antioxidant responsive element (Nrf2/ARE) small molecule agonists: luciferase reporter gene qHTS assay in human keratinocytes (AID 1919969); also: nearly all actives have a fitted effect of over 35% in size
Details: KeratinoSens HaCaT ARE-luciferase, luminescence, 24 h; series mostly up to 92.4 µM
From the text: National Center for Advancing Translational Sciences [NCATS]
Division of Preclinical Innovation [DPI]
U.S. Environmental Protection Agency [EPA]
National Institutes of Environmental Health Sciences [NIEHS]
National Toxicology Program [NTP]
U.S. Food and Drug Administration [FDA]
Oxidative stress has been implicated in the pathogenesis of a variety of diseases ranging from cancer to neurodegeneration. The antioxidant response element (ARE) signaling pathway plays an important role in the amelioration of oxidative stress. The KeratinoSens (Givaudan, Switzerland) is an in vitro test method which quantifies luciferase induction as a measure of activation of Keap1-Nrf2-antioxidationt/electrophile response element (ARE) dependant pathway in HaCaT human keratinocytes stably transfected with a selectable plasmid. The KeratinoSens assay is a cell-based assay with a reporter cell line to detect potential skin sensitizers by their ability to induce the Nrf2/ARE-response. The activation of the report gene under culture conditions can be detected by ONE-Glo Luciferase Assay System (Promega, Madison, WI). This cell line has been used to screen the Tox21 10K compound library to identify agonists that induce oxidative stress. The cytotoxicity of the Tox21 compound library against the KS-ARE cell line was tested in parallel by measuring the cell viability using CellTiter- Fluor assay system (Promega, Madison, WI) in the same wells.
HaCaT derived cell line KeratinoSens were dispensed at 1,500 cells/5uL/well in 1536-well white wall/solid bottom plates using a Multidrop Combi (ThermoFisher Scientific, Waltham, MA) dispenser. After the assay plates were incubated at 37 C/5% CO2 for 5 h, 23 nL of compounds dissolved in DMSO, positive controls or DMSO only was transferred to the assay plate by a pintool workstation (Kalypsys, San Diego, CA). The plates were incubated at 37 C/5% CO2 for 23 h, followed by addition of 1uL/well of CellTiter-Fluor reagent into the assay plates using a Flying Reagent Dispenser (Aurora Discovery, San Diego, CA) for cell viability readout that measures cytotoxicity. After 1 h incubation at 37 C/5% CO2 the fluorescence intensity was measured using a ViewLux (PerkinElmer, Shelton, CT) plate reader. Then 4uL/well of One-Glo were added using a Flying Reagent Dispenser. After the plates were incubated at room temperature for 30 min, the luminescence intensity in the assay plates was measured using ViewLux plate reader.
Potency is read from the fitted curve at half-maximal effect.

| SMILES | Potency |
| --- | --- |
| C=C(C)CC(C)(C)C | inactive |
| NNC(=O)c1ccncc1 | inactive |
| CCCOC(=O)c1ccccc1 | inactive |
| O=C(O)CCCCC1CCSS1 (stereo not given) | 5.44 µM (active) and inactive |
| O=c1ccc2ccccc2o1 | inactive |
| O=C1O[C@H]([C@@H](O)CO)C(O)=C1O | inactive and 61.1 µM (active) |
| C=CCc1ccc(OC)c(OC)c1 | inactive |
| Cc1cccc(C)c1O | inactive |
| CCCCC(CC)COC(=O)c1ccc(C(=O)OCC(CC)CCCC)cc1 (stereo not given) | inactive |
| CCN(CC)C(=O)c1cccc(C)c1 | inactive |
| CCOC(=O)CC(=O)OCC | inactive |
| COC(=O)c1ccc(C=O)cc1 | inactive |
| COc1ccccc1OCC(O)CO (stereo not given) | inactive |
| Cc1ccc(N)c(S(=O)(=O)O)c1 | inactive |
| S=c1nc[nH]c2nc[nH]c12 | inactive |
| O=C(O)c1cc(C(=O)O)cc(S(=O)(=O)O)c1 | inactive |
| O=Cc1ccccc1O | inactive |
| NC(=O)OCC(COC(N)=O)c1ccccc1 | inactive |
| O=C(O)CCCC[C@@H]1SC[C@@H]2NC(=O)N[C@@H]21 | inactive |
| Brc1cc(Oc2cc(Br)c(Br)c(Br)c2Br)c(Br)c(Br)c1Br | 68.9 µM (active) and inactive |

| SMILES | Potency |
| --- | --- |
| CC#C[C@]1(O)CC[C@H]2[C@@H]3CCC4=CC(=O)CCC4=C3[C@@H](c3ccc(N(C)C)cc3)C[C@@]21C | inactive |
| Oc1cccc(O)c1 | inactive |
| C=CCc1ccc(O)c(OC)c1 | inactive |
| C/C=C/c1ccc(O)c(OC)c1 | inactive |
| C=CN1CCCC1=O | inactive |
| CN1CCC[C@H]1c1cccnc1 | inactive |
| CCCCCCCCCCCCc1ccccc1 | 61.2 µM (active) and inactive |
| Cc1ccc(N)c([N+](=O)[O-])c1 | inactive |
| CCc1cccc(O)c1 | inactive |
| C/C=C/C(=O)N(CC)c1ccccc1C | inactive |
| Nc1c2c(nc3ccccc13)CCCC2 | 48.6 µM (active) and inactive |
| Cc1noc(NS(=O)(=O)c2ccc(N)cc2)c1C | inactive |
| O=C(c1cc(O)c(O)c(O)c1)c1ccc(O)c(O)c1O | inactive |
| CC1(C)NC(=O)N(c2ccc([N+](=O)[O-])c(C(F)(F)F)c2)C1=O | inactive |
| COCC(=O)O | inactive |
| NC(N)=NC(N)=NCCc1ccccc1 | inactive |
| NCCCCCCN | inactive |
| CC1(C)OC[C@@H]2O[C@@]3(C(=O)O)OC(C)(C)O[C@H]3[C@@H]2O1 | inactive |
| CCCCCCCCCCCCN | inactive |
| CC(=O)c1ccc(O)cc1 | inactive |
